# Measurements as given in ChEMBL document CHEMBL3988442, “University of Dundee, Small-Polar-MMV Screening Library” (2021).
# Legend:
# [1] = molecular target: T1, Aspartate--tRNA(Asp/Asn) ligase (Mycobacterium tuberculosis (strain ATCC 25618 / H37Rv)) (UniProt P9WFW3); assay: Assay for Asp RNA synthetase-1 from Mycobacterium tuberculosis; type: functional; design: scale not given: direction of the effect not stated beside the values; conditions: 30 µM; further: in the data most compounds retested in dose-response had high values
# T1 sequence (whole entry): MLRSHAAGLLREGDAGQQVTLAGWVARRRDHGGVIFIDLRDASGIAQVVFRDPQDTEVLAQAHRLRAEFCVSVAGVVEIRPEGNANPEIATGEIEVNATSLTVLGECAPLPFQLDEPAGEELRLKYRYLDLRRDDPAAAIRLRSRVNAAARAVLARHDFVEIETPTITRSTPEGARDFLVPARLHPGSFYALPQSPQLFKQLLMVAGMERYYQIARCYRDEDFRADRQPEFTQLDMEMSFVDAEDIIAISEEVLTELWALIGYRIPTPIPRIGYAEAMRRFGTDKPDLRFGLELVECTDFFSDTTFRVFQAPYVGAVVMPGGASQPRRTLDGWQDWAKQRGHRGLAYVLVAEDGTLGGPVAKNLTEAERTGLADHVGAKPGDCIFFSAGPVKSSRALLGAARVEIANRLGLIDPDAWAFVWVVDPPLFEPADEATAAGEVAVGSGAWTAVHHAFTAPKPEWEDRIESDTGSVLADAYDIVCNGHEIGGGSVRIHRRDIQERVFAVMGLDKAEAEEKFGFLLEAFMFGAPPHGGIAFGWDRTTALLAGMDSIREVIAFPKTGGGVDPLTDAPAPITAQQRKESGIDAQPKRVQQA
# [2] = molecular target: Shiga toxin 2 (Escherichia coli O157:H7) (UniProt P09385+P09386); assay: E. coli 0.157:H7 Shiga Toxin SOP - stx2 screening assay; type: functional; design: scale not given: direction of the effect not stated beside the values; conditions: 30 µM
structure (smiles),measurement,setting,value
Cn1cc(N2CC3(COCCN(Cc4ccsc4)C3)OCC2=O)cn1 (stereo not given),Percent Effect,[1],13.7%
same,Percent Effect,[2],-3.88%
CC(C)c1nc(C2CCCN2CC(=O)N2CCc3ccccc32)no1 (stereo not given),Percent Effect,[1],1.52%
same,Percent Effect,[2],10.6%
COc1cccn(CC(=O)N(C)CCOc2cc(C)cc(C)c2)c1=O,Percent Effect,[1],38.9%
same,Percent Effect,[2],-20.3%
CC(C)(C)n1ncc2c1NC(=O)CC2c1ccccc1 (stereo not given),Percent Effect,[1],-5%
same,Percent Effect,[2],22%
CCOc1ccc(-c2ccnc(CC)n2)cc1C(=O)O,Percent Effect,[1],-3.09%
same,Percent Effect,[2],0.242%
CC(C)(C)c1cn2nc(N3CCCC3Cn3cncn3)sc2n1 (stereo not given),Percent Effect,[1],-3.59%
same,Percent Effect,[2],-12.7%
CCOc1ncccc1CNC(=O)Nc1ccc(N(C)C)nc1,Percent Effect,[1],3.77%
same,Percent Effect,[2],-48.5%
Cc1nc(CN2CCN(CC(=O)Nc3c(C)cccc3C)CC2)no1,Percent Effect,[1],-3.29%
same,Percent Effect,[2],-6.23%
Cc1cnccc1CN1CC[C@@](C)(O)[C@H](Oc2ccccc2)C1,Percent Effect,[1],-5.05%
same,Percent Effect,[2],-31%
CNS(=O)(=O)CCCN1CCCC1c1cc(C)on1 (stereo not given),Percent Effect,[1],1.49%
same,Percent Effect,[2],5.74%
CNc1oc(-c2ccc(OC)c(S(=O)(=O)N3CCCCC3)c2)nc1C#N,Percent Effect,[1],-1.39%
same,Percent Effect,[2],-28.4%
C1CCCN(c2nc(C3CC3)ns2)CC1,Percent Effect,[1],-2.7%
same,Percent Effect,[2],-28.7%
CCCN(C(=O)c1ccccn1)c1nc2c(s1)CCc1c-2cnn1C,Percent Effect,[1],55.9%
same,Percent Effect,[2],-72.4%
Cc1c[nH]nc1C1CCCCN1C(=O)Cn1cc(Cl)cn1 (stereo not given),Percent Effect,[1],4.25%
same,Percent Effect,[2],10.4%
COCC(=O)N1CCCC1c1ccnc(Nc2cnccn2)n1 (stereo not given),Percent Effect,[1],0.0744%
same,Percent Effect,[2],1.15%
Cc1c(O)oc(-c2ccc(Br)cc2)nc1=O,Percent Effect,[1],-1.84%
same,Percent Effect,[2],-45.4%
CC(=O)N1[C@H](CN(C)C)C[C@@H]2CN(C(=O)c3cccc(F)c3)CC[C@@H]21,Percent Effect,[1],-0.523%
same,Percent Effect,[2],-3.85%
O=C(NCc1ccccn1)c1nnn(-c2ccc(Br)cc2)n1,Percent Effect,[1],-5.38%
same,Percent Effect,[2],-13.6%
CC(C)c1nnc2n1CCN(C(=O)c1ccc(-n3cnnc3)cc1)C2,Percent Effect,[1],-3.86%
same,Percent Effect,[2],-19.9%
Cc1ccc(CC2CCCN2CC(=O)NCc2cccnc2)cc1 (stereo not given),Percent Effect,[1],0.509%
same,Percent Effect,[2],16.7%
Cc1cc(C)n(CC2CCCN2CC(=O)NC2CCOCC2)n1 (stereo not given),Percent Effect,[1],-3.04%
same,Percent Effect,[2],-26.7%
CC(NC(=O)NCCOc1ccc(F)c(F)c1)c1nncn1C (stereo not given),Percent Effect,[1],-4.5%
same,Percent Effect,[2],27.5%
Cc1ccc(C(=O)N2CCC3(CC2)CC(c2ccccc2)C(=O)N3)cn1 (stereo not given),Percent Effect,[1],7.75%
same,Percent Effect,[2],-10.4%
COc1ccc(C2=CCN(C(=O)CN(C)Cc3ccoc3)CC2)cc1,Percent Effect,[1],-8.11%
same,Percent Effect,[2],-67.5%
Cc1cc(C)c2nc(CN3CCOC(CCO)C3)cc(O)c2c1 (stereo not given),Percent Effect,[1],-0.725%
same,Percent Effect,[2],-15.7%
